Experimental data published in PubChem BioAssay (Tox21).
“And” between values parts separate entries of the source, which are not always exact repeats. Identical values can stand only once. Results filed as inconclusive are left out. The source made the active and inactive calls. Calls follow the shape of the dose curve; as a rule, active = well fitted curve in the direction sought with a large enough effect in the repeat runs; inconclusive = weak or mixed curves; inactive = no such curve, though single readings can be large; an effect the other way counts as inactive or inconclusive.

Key:
[1] = A CellTox Green Cytotoxicity Assay to monitor cytotoxicity in HepG2 cells - 0 hour (AID 1224882); also: nearly all actives have a fitted effect of over 35% in size
In short: (§1)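 Cytotoxicity was tracked as dead-cell DNA fluorescence in HepG2 cells treated with test compounds at 37 C; each time-point value comes from one kinetic series spanning 0, 8, 16, 24, 32 and 40 h.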

[2] = A CellTox Green Cytotoxicity Assay to monitor cytotoxicity in HepG2 cells - 32 hour (AID 1224883); also: nearly all actives have a fitted effect of over 50% in size; also: potency is read from the fitted curve at half-maximal effect
In short: as §1

[3] = A CellTox Green Cytotoxicity Assay to monitor cytotoxicity in HEK293 cells - 8 hour (AID 1224884); also: nearly all actives have a fitted effect of over 35% in size; also: potency is read from the fitted curve at half-maximal effect
In short: (§2)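 Real-time, in one plate: 600 HEK293 cells/well with dead-cell DNA dye, pinned compound after 5 h, 37 C incubation over 40 h; viable cells give no appreciable fluorescence.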

[4] = qHTS RealTime-Glo MT Cell Viability Assay in HepG2 cells - 16 hour (AID 1224885); also: nearly all actives have a fitted effect of over 50% in size; also: potency is read from the fitted curve at half-maximal effect
In short: (§3)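 Real-time, nonlytic viability: 600 HepG2 cells/well mixed with NanoLuc enzyme plus prosubstrate; 5 h settle, compound (DMSO) added by pintool; luminescence monitored over 40 h at 37 C.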

[5] = qHTS RealTime-Glo MT Cell Viability Assay in HEK293 cells - 24 hour (AID 1224886); also: nearly all actives have a fitted effect of over 50% in size; also: potency is read from the fitted curve at half-maximal effect
In short: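 Cells + reagent dispensed (600 cells/well, HEK293) → 5 h at 37 C/5% CO2 → 23 nL compound in DMSO pinned → 40 h at 37 C → luminescence read at 0, 8, 16, 24, 32, 40 h.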

[6] = qHTS RealTime-Glo MT Cell Viability Assay in HEK293 cells - 8 hour (AID 1224887); also: nearly all actives have a fitted effect of over 50% in size; also: potency is read from the fitted curve at half-maximal effect
In short: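 Kinetic, non-lysing viability readout. Seed HEK293 (600/well) with reagent, incubate 5 h at 37 C/5% CO2, pin 23 nL compound in DMSO, incubate at 37 C, read luminescence at 0, 8, 16, 24, 32, 40 h.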

[7] = A CellTox Green Cytotoxicity Assay to monitor cytotoxicity in HEK293 cells - 16 hour (AID 1224888); also: nearly all actives have a fitted effect of over 35% in size
In short: as §2

[8] = A CellTox Green Cytotoxicity Assay to monitor cytotoxicity in HepG2 cells - 8 hour (AID 1224890); also: nearly all actives have a fitted effect of over 45% in size
In short: as §1

[9] = qHTS assay to identify small molecule antagonists of the estrogen receptor alpha (ER-alpha) signaling pathway using the BG1 cell line in the presence of 0.1 nM 17-beta-estradiol - cell viability counter screen (AID 1259241); also: nearly all actives have a fitted effect of over 40% in size
In short: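 The cell line endogenously expresses full-length ER-alpha and carries four EREs driving luciferase. Cells are cultured 5 days hormone-free, treated 22 hr with compounds and 0.1 nM estradiol, then viability is read by fluorescence.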

[10] = qHTS RealTime-Glo MT Cell Viability Assay in HepG2 cells - 0 hour (AID 1224889); also: nearly all actives have a fitted effect of over 50% in size
In short: as §3

Measured: Potency

O=C(N/N=C/c1ccc([N+](=O)[O-])o1)c1cc([N+](=O)[O-])cc([N+](=O)[O-])c1O
not listed: [9] | [10]
inactive: all other assays above

COC(=O)Cc1ccccc1
not listed: [10]
inactive: all other assays above

O=C([O-])c1ccccn1.O=C([O-])c1ccccn1.O=C([O-])c1ccccn1.[Cr+3]
not listed: [10]
inactive: all other assays above

CC[N+]1(CCOC(=O)C(O)(c2ccccc2)c2ccccc2)CCCCC1
inactive: all assays above

CCOC(=O)NC(O)C(Cl)(Cl)Cl (stereo not drawn)
inactive: all assays above

CCc1ccccc1N
inactive: all assays above

CCC1(CCC(C)C)C(=O)NC(=O)NC1=O
inactive: all assays above

CC(Oc1cccc(Cl)c1)C(=O)O (stereo not drawn)
inactive: all assays above

CCSCc1ccccc1OC(=O)NC
inactive: all assays above

CC(C)(c1ccccc1)c1cc(-n2nc3ccccc3n2)c(O)c(C(C)(C)c2ccccc2)c1
inactive: all assays above

NP(N)(=O)NC(=O)c1ccc(F)cc1
inactive: all assays above

O=S(=O)(Cl)Cl
inactive: all assays above

Clc1ccc(Cl)c(Cl)c1
not listed: [10]
inactive: all other assays above

CC1(C)[C@H](C(=O)O[C@H](C#N)c2cccc(Oc3ccccc3)c2)[C@@H]1C=C(Br)Br
inactive: all assays above

CCOC(=O)C1OC1(C)c1ccccc1 (stereo not drawn)
inactive: all assays above

CCCBr
inactive: all assays above

CCCSP(=S)(OCC)Oc1ccc(SC)cc1 (stereo not drawn)
inactive: all assays above

Cc1nc(N(C)C)nc(OC(=O)N(C)C)c1C
inactive: all assays above

CCC[N+](CCC)(CCC)CCC
inactive: all assays above

COc1ccc2c(c1OC)C(=O)O[C@H]2[C@@H]1c2cc3c(cc2CCN1C)OCO3
inactive: all assays above

CCNC(=O)NC(=O)/C(C#N)=N/OC
inactive: all assays above

C=C(C)C(=O)OCCCCOC(=O)C(=C)C
inactive: all assays above

CCOC(=O)c1cncn1C(C)c1ccccc1 (stereo not drawn)
inactive: all assays above

COc1ccc(C(O)(c2cncnc2)C2CC2)cc1 (stereo not drawn)
inactive: all assays above

CC(C)C1(C)N=C(c2ncccc2C(=O)O)NC1=O (stereo not drawn)
inactive: all assays above

C[C@H]1[C@@H]2Cc3ccc(O)cc3[C@@]1(C)CCN2C
inactive: all assays above

C[C@]12CC[C@H]3[C@@H](CCC4=CC(=O)CC[C@@H]43)[C@@H]1CC[C@@H]2OC(=O)CCc1ccccc1
inactive: all assays above

COC(=O)C1(O)c2ccccc2-c2ccccc21
not listed: [10]
inactive: all other assays above

CC1(C)CC(=O)CC(C)(C)N1[O]
inactive: all assays above

CC(C)c1ccc(OP(=O)(Oc2ccc(C(C)C)cc2)Oc2ccc(C(C)C)cc2)cc1
inactive: all assays above

C=CCc1ccccc1O
not listed: [10]
inactive: all other assays above

CCCCC#N
not listed: [7]
inactive: all other assays above

CC(C)(C#N)C(C)(C)C#N
not listed: [10]
inactive: all other assays above

Oc1cccc(Cl)c1
not listed: [10]
inactive: all other assays above

CN(C1CCCCC1)C1CCCCC1
not listed: [7]
inactive: all other assays above

CC(C)(C)OOC(C)(C)CCC(C)(C)OOC(C)(C)C
not listed: [7]
inactive: all other assays above

O=[N+]([O-])/C=C/c1ccccc1
active: [2] 17.7 µM | [4] 49.8 µM and 21.9 µM | [5] 6.27 µM and 13.8 µM | [6] 14 µM and 15.5 µM
inactive: [1] | [3] | [7] | [9]

Clc1ccccc1
not listed: [10]
inactive: all other assays above

CCOP(=S)(OCC)SCSc1cc(Cl)ccc1Cl
not listed: [10]
inactive: all other assays above

c1ccc2c(c1)sc1ccccc12
not listed: [7]
inactive: all other assays above

CC(C)CCON=O
not listed: [7]
inactive: all other assays above

O=C(N[C@H]1CN2CCC1CC2)c1ccc2c(c1)OCCO2
not listed: [10]
inactive: all other assays above

CCC(C)Cl (stereo not drawn)
not listed: [10]
inactive: all other assays above

Nc1ccccc1C(=O)OCC(O)CO (stereo not drawn)
not listed: [7]
inactive: all other assays above

C=CCSSCC=C
active: [3] 54.9 µM
not listed: [7]
inactive: all other assays above

NC(=S)c1c(Cl)cccc1Cl
not listed: [10]
inactive: all other assays above

O=C(O)c1cc(Cl)ccc1Cl
not listed: [10]
inactive: all other assays above

O=C(O)CCCOc1ccc(Cl)cc1Cl
not listed: [7]
inactive: all other assays above

CC(O)CN1CCN(CC(=O)[O-])CCN(CC(=O)[O-])CCN(CC(=O)[O-])CC1.[Gd+3] (stereo not drawn)
not listed: [10]
inactive: all other assays above

C[N+]1(CCC(C(N)=O)(c2ccccc2)c2ccccc2)CCCCC1
not listed: [7]
inactive: all other assays above
